According to the supplement of paper PMC9399229:
Several values for one entry are separate records, joined by “and”; a condition that tells them apart may be missing. Identical values can stand only once. Counter-ions that a name gives are not always drawn. ± gives the standard deviation of the averaged measurements. In all, about 1,900 compounds were measured (“relative cell viability (CellTiter-Glo), compound alone”: median about 1, lowest 2% from about 0.16 on). For the sample, the lowest values were picked, then their nearest neighbours and some compounds at random.

Each molecule was assayed on Hep3B (assay: relative cell viability (CellTiter-Glo), compound alone (fraction); higher = more viable cells (less growth inhibition)). Settings: cabozantinib 0 µM; 4 days.
With `CC(C)c1ccc(NC(=O)Cn2cnc3c2c(=O)n(C)c(=O)n3C)cc1` the relative cell viability was 1.02 ± 0.041.
Work on `Cc1ccc(C(=O)N(CCCN)[C@@H](c2oc3cc(Cl)ccc3c(=O)c2Cc2ccccc2)C(C)C)cc1` yielded a relative cell viability of 0.245 ± 0.0053.
For `CC1=C(C(=O)Nc2cc3cn[nH]c3cc2F)C(c2ccc(C(F)(F)F)cc2)CC(=O)N1` (stereo not drawn), the relative cell viability was 1.3 ± 0.16.
`C/C(=N\NC(=S)N1CCC1)c1ccccn1` showed a relative cell viability of 0.0813 ± 0.0087.
In the case of `CN(C)C(=S)NN=C(c1ccccn1)c1ccccn1`, the relative cell viability is reported as 0.265 ± 0.025.
For `CCN(CC)C(=S)SSC(=S)N(CC)CC` [Disulfiram], the relative cell viability was 0.134 ± 0.012.
`CN1CCN(c2ccc(OC(F)(F)F)c(Nc3ncc4c(n3)-c3c(c(C(N)=O)nn3CCO)CC4)c2)CC1` was tested, and the relative cell viability was 0.48 ± 0.02.
Molecule `O=C(N/N=C/c1ccc(O)c(O)c1)c1cc2ccccc2cc1O` [Dynasore] has a relative cell viability of 0.932 ± 0.05.
`Cc1nc2c([nH]1)-c1ccccc1N(C(=O)c1ccc(NC(=O)c3ccccc3-c3ccccc3)cc1)CC2` [Conivaptan HCl] showed a relative cell viability of 1.12 ± 0.15.
With `C[C@@H](O[C@H]1OCCN(Cc2nn(P(=O)(O)O)c(=O)[nH]2)[C@H]1c1ccc(F)cc1)c1cc(C(F)(F)F)cc(C(F)(F)F)c1` [Fosaprepitant dimeglumine salt] the relative cell viability was 1.04 ± 0.1.
For `O=C(O)C1=CO[C@@H](O[C@@H]2O[C@H](CO)[C@@H](O)[C@H](O)[C@H]2O)[C@@H]2C(CO)=CC[C@H]12` [Geniposidic acid], the relative cell viability was 1.04 ± 0.16.
For `COc1cc(N2CCC(N)CC2)ccc1Nc1ncc(Cl)c(-c2c[nH]c3ccccc23)n1`, the relative cell viability was 0.138 ± 0.00027.
Molecule `CNC(=O)c1ccccc1Nc1nc(Nc2ccc(N3CCOCC3)cc2OC)ncc1Cl` has a relative cell viability of 0.273 ± 0.0076.
For `CCOc1cc(N2CCC(O)CC2)ccc1Nc1ncc2c(n1)N(C)c1ccccc1C(=O)N2C`, the relative cell viability was 1.14 ± 0.05.
Work on `Nc1ncnc2c1C(=O)N(c1ccc([C@H]3CC[C@H](CC(=O)O)CC3)cc1)CCO2` yielded a relative cell viability of 1.289 ± 0.0053.
With `CC(C)C[C@H](NP(=O)(O)O[C@@H]1O[C@@H](C)[C@H](O)[C@@H](O)[C@H]1O)C(=O)N[C@@H](Cc1c[nH]c2ccccc12)C(=O)O` [Phosphoramidon Disodium Salt] the relative cell viability was 1.169 ± 0.0058.
`Cn1nnc2c(C(N)=O)ncn2c1=O` [Temozolomide] was tested, and the relative cell viability was 1.25 ± 0.15.
In the case of `Cc1cc(N2CCOCC2)ccc1Nc1nc(NC2CCCCC2)c2[nH]cnc2n1`, the relative cell viability is reported as 0.971 ± 0.072.
Work on `CC(C)(C)c1ccc(-c2nc3ccccc3[nH]2)cc1` yielded a relative cell viability of 0.591 ± 0.042.
Molecule `COc1cc2c(c(OC)c1OC)-c1c(cc3c(c1OC)OCO3)CC(C)C(C)C2` (stereo not drawn) [Schisandrin B (Sch B)] has a relative cell viability of 0.988 ± 0.053.
Work on `Nc1ccc2ncnc(NCCc3ccc(Oc4ccccc4)cc3)c2c1` yielded a relative cell viability of 1.22 ± 0.066.
`Cn1nnc(-c2ccc3c(c2)[nH]c2nc(Cc4ccccc4)nc(NC4CCC(N)CC4)c23)n1` (stereo not drawn) was tested, and the relative cell viability was 0.194 ± 0.0028.
In the case of `CN(C)CCC[C@@]1(c2ccc(F)cc2)OCc2cc(C#N)ccc21` [Escitalopram Oxalate], the relative cell viability is reported as 1.13 ± 0.13.
`N#CSc1cc(SC#N)c(N)nc1N` was tested, and the relative cell viability was 1.061 ± 0.0035.
`CCOC(=O)c1ccc(N2NC(=O)C(=Cc3ccc([N+](=O)[O-])o3)C2=O)cc1` was tested, and the relative cell viability was 0.977 ± 0.14.
With `Cn1cc(-c2ccc3c(c2)CCN3C(=O)Cc2cccc(C(F)(F)F)c2)c2c(N)ncnc21` the relative cell viability was 1.34 ± 0.066.
Molecule `CC(C)(C)c1cc(C(=O)C(C#N)=NNc2cccc(Cl)c2)no1` has a relative cell viability of 1.11 ± 0.17.
Work on `O=C(NC1CCOCC1)c1ccc(-c2cc(-c3c[nH]nc3-c3ccccn3)ccn2)cc1` yielded a relative cell viability of 1.23 ± 0.2.
For `O=C(NC1CCNCC1)c1n[nH]cc1NC(=O)c1c(Cl)cccc1Cl`, the relative cell viability was 0.157 and 0.162.
`CC(=O)OCOC(=O)CN(CC(=O)OCOC(C)=O)c1ccccc1OCCOc1ccccc1N(CC(=O)OCOC(C)=O)CC(=O)OCOC(C)=O` was tested, and the relative cell viability was 1.12 ± 0.016.
`CNC(=O)[C@@H](c1ccccc1)N1CCc2cc(OC)c(OC)cc2[C@@H]1CCc1ccc(C(F)(F)F)cc1` [Almorexant HCl] showed a relative cell viability of 1.19 ± 0.11.
`Cc1c(N(C)C)c(=O)n(-c2ccccc2)n1C` [Amidopyrine] showed a relative cell viability of 1.07 ± 0.062.
Work on `COc1ccc2c(Oc3ccc(NC(=O)c4c(C)n(CC(C)(C)O)n(-c5ccccc5)c4=O)nc3)ccnc2c1` yielded a relative cell viability of 1.16 ± 0.024.
In the case of `O=C(NNc1nc2cc(F)ccc2n2cccc12)c1cnccn1`, the relative cell viability is reported as 0.383 ± 0.013.
Work on `C=C1C(=O)[C@]23[C@H](O)[C@H]1CC[C@H]2[C@@]12CO[C@]3(O)[C@@H](O)[C@@H]1C(C)(C)CC[C@@H]2O` [Oridonin] yielded a relative cell viability of 0.9649 ± 0.0085.
Molecule `CCS(=O)(=O)N1CC(CC#N)(n2cc(-c3ncnc4[nH]ccc34)cn2)C1` has a relative cell viability of 0.983 ± 0.088.
`CO[C@H]1/C=C\C=C(/C)C(=O)NC2=CC(=O)C(NCCN(C)C)=C(C[C@@H](C)C[C@H](OC)[C@H](O)[C@@H](C)/C=C(\C)[C@@H]1OC(N)=O)C2=O` [17-DMAG (Alvespimycin) HCl] showed a relative cell viability of 0.267 ± 0.043.
`CN1CC[C@H](c2c(O)cc(O)c3c(=O)cc(-c4ccccc4Cl)oc23)[C@H](O)C1` [Flavopiridol (Alvocidib)] was tested, and the relative cell viability was 0.143 ± 0.043.
In the case of `CN1CC[C@H](c2c(O)cc(O)c3c(=O)cc(-c4ccccc4Cl)oc23)[C@H](O)C1` [Flavopiridol HCl], the relative cell viability is reported as 0.183 ± 0.015.
`CC(=O)N1c2ccc(-c3ccc(C(=O)O)cc3)cc2[C@H](Nc2ccc(Cl)cc2)C[C@@H]1C` showed a relative cell viability of 0.698 ± 0.027.
Molecule `N#Cc1c(NC(=O)c2cccc3ccccc23)sc2c1CCCC2` [JNK Inhibitor IX] has a relative cell viability of 1.1 ± 0.056.
`Cc1cc2c(cc1CC(=O)c1sccc1S(=O)(=O)Nc1onc(C)c1Cl)OCO2` [Sitaxentan sodium] gave a relative cell viability of 1.18 ± 0.062.
`COc1cc(OC)c2c(=O)[nH]c(-c3cc(C)c(OCCO)c(C)c3)nc2c1` gave a relative cell viability of 0.805 ± 0.0086.
